# This excerpt belongs to a sample that is enriched for hits.
# TbREL1 inh: TbREL1 inhibition, primary screen; 89,000 tested, 0.49% active; AID 1117264; P86926; TbREL1 RNA ligation, FRET fluorescence; inhibition, % at 9.66 µM;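 active = inhibition above the mean inhibition across all screened compounds plus 3 SD, cut at about 11% in these data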;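 note: 0% = plate median of test wells and 100% = NSC42067 control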
# Target sequence (P86926 whole entry, looked up): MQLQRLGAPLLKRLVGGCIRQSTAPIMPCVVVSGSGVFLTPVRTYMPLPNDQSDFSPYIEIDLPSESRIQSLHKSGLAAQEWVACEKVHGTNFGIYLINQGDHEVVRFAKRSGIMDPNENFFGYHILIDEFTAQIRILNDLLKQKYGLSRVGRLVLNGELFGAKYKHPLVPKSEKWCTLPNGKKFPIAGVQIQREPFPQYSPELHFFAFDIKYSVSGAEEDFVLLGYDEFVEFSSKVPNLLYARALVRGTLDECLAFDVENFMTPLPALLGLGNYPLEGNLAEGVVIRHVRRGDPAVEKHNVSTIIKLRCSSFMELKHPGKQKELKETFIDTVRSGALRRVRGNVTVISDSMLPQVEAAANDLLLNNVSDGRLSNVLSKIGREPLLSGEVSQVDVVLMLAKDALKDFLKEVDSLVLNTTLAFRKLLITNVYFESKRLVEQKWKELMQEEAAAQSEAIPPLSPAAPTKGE
# TbREL1 conf: TbREL1 inhibition, confirmation | inhibition, % at 9.66 µM | shares compounds with TbREL1 inh | 390 tested, 37% active | TbREL1 RNA ligation, FRET fluorescence;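 active = mean inhibition across replicates above a set limit taken from the earlier primary screen, cut at about 11% in these data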;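 note: 0% = REL1 with substrate and DMSO and 100% = REL1 plus control inhibitor NSC42067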
# The depositor's hits bear a star.
SMILES,TbREL1 inh,others
O=C(C1CCCN1S(=O)(=O)c1cccc2ccccc12)N1CCN(c2ccccc2)CC1 (stereo unspecified),-1,
COC(=O)C1=C(C)N(Cc2ccccc2C(F)(F)F)C(=NCc2ccc(OC)cc2)NC1c1ccc(Cl)cc1 (stereo unspecified),12*,TbREL1 conf=16*
Cc1nn(CCC(=O)NNC(=O)NCc2ccccc2)c(C)c1[N+](=O)[O-],5,
O=C(CSc1nnc(-c2ccccn2)n1-c1ccccc1)Nc1cccc2ccccc12,-1,
O=C(NCC(c1ccccc1)c1ccccc1)[C@H](Cc1c[nH]c2ccccc12)NC1(C(=O)NC2CCCCC2)CCCC1,-1,
O=C(CN1CCN(Cc2ccccc2Cl)CC1)N/N=C\c1ccccc1F,-3,
COc1ccc(-n2c(SCC(=O)Nc3ccc(S(=O)(=O)Nc4nccs4)cc3)nnc2-c2ccco2)cc1,4,
O=C1C(Cc2ccccc2)S/C(=N/N=C/c2ccco2)N1c1ccccc1 (stereo unspecified),-4,
C[C@@H]1O[C@@H](Oc2c(-c3cc(O)c(O)c(O)c3)oc3cc(O)cc(O)c3c2=O)[C@H](O)[C@H](O)[C@H]1O,54*,TbREL1 conf=36*
O=CN1CCN(C(=O)C2CCN(c3ncnc4c3sc3cccc(F)c34)CC2)CC1,-3,
c1ccc([C@H]2CNCCN2CCc2cccc3ccccc23)cc1,4,
CCN(C(=O)COC(=O)c1cc(OC)c(OC)cc1[N+](=O)[O-])C1CCS(=O)(=O)C1 (stereo unspecified),0,
COc1ccc(CSc2nnc(SCC(=O)Nc3ccc4c(c3)OCO4)s2)cc1,1,
COc1cc(C(=O)N2CCN(c3cccc(C)c3C)CC2)ccc1OCC(=O)N1CCOCC1,13*,TbREL1 conf=0
CC(C)(C)Sc1ccc(N)nc1,39*,TbREL1 conf=5
Oc1ccc(CNc2ccccc2F)c2cccnc12,1,
O=C(O)c1ccc(CN2C(=O)CSC2=S)cc1,7,
Cc1cc(N2CCN(Cc3ccc4c(c3)OCO4)CC2)n2nc(C)nc2n1,-5,
O=C(O[C@H]1CC[C@@]23CCCN2C(=O)CCC[C@H]3C1)N1CCOCC1,14*,TbREL1 conf=0
Nn1c(SCC(=O)NC2CCCCC2)nnc1-c1n[nH]c2c1CCC2,-1,
COc1ccc(CNC(=O)O[C@H]2CC[C@@]34CCCN3C(=O)CCC[C@H]4[C@H]2C)cc1OC,-2,
CN(C(=O)[C@@H]1CC=C[C@@H]2CCN(C3CCCCC3)C(=O)[C@@H]21)c1ccccc1,-2,
O=C(C1CCN(CCCc2ccccc2)CC1)N1CCCCC1,12*,TbREL1 conf=2
COc1ccc(/C=N/Nc2nc(-c3ccc(Cl)cc3)cc(C(F)(F)F)n2)cc1OC,-2,
COCCOC(=O)C1=C(C)N(Cc2ccccc2)C(=O)NC1c1cccc(OC)c1OC (stereo unspecified),-1,
SMILES,TbREL1 inh,others
Cc1cc(=O)[nH]c(SCC(=O)c2ccc(C)c(C)c2)n1,-2,
CCN=c1scc(C)n1/N=C/c1ccc(O)c(O)c1O,13*,TbREL1 conf=24*
Cc1c(Cl)c(-c2n[nH]c(=S)n2-c2ccccc2)nn1C,-5,
COc1ccc(CN2C(=O)[C@@](O)(c3cccn3C)c3cc(F)ccc32)cc1,-2,
CCSc1nnc(-c2ccco2)n1C,0,
O=C(Cc1csc(N2CCOCC2)n1)N/N=C/c1ccc(O)c(O)c1O,12*,TbREL1 conf=35*
O=C(Cc1ccccc1)NCC(=O)Nc1cccc(Br)c1,0,
Cc1nc2c(C)[n+](CC(=O)c3ccccc3)ccc2n1C,2,
Cc1ccc(NC(=O)C2CCN(c3ncccn3)CC2)cc1C,3,
COc1ccccc1N(Cc1ccccc1)S(=O)(=O)c1cccc(C(=O)Nc2cc(C)ccn2)c1,2,
CCCCCCC/C=C(\C)[C@@H](O)[C@@H](C)C(=O)N1CCC[C@@H]1C(=O)O[C@H](C(=O)O[C@@H](C)C(=O)O)[C@@H](C)CC,3,
c1ccc(-n2c(SCc3cccc4ccccc34)nnc2-c2ccncc2)cc1,4,
Cn1c(SCC(=O)c2ccc(-c3ccccc3)cc2)nnc1-c1ccco1,3,
COc1ccc(C2C(C(=O)N3CCCCC3C)CC(=O)N2c2ccc(OC)cc2)cc1 (stereo unspecified),5,
CCn1c2ccccc2c2cc(NC(=O)COC(=O)c3cccc(OC)c3)ccc21,8,
CN(c1cccnc1)c1ccc(NC(=O)Cc2c[nH]c3ccccc23)cc1Br,2,
CC(=O)c1ccc(NS(=O)(=O)c2ccccc2)cc1,5,
CC(=O)N1CCc2cc(S(=O)(=O)NCCC(=O)NCc3ccccc3)ccc21,-2,
C#CCOCCOCCOCCNc1nc(N2CCN(C(=O)[C@H](CCCCN)n3cc(CN)nn3)CC2)nc(N2CCN(C(=O)[C@H](CCC(=O)O)n3cc([C@@H](N)CCCCN)nn3)CC2)n1,6,
COCCN(C(=O)COC(=O)c1cnc(C)cn1)c1c(N)n(Cc2ccccc2)c(=O)[nH]c1=O,1,
O=C(c1ccccc1)c1ccc(N2CCOCC2)cc1,1,
Cc1cc(N2CCC(C)CC2)nc2ccccc12,6,
COc1ccc(Cn2cc(COC(=O)N3CCCC3)nn2)cc1,-2,
COC(=O)[C@]12C[C@H](CC(=O)N3CCCCC3)C(=O)N(Cc3ccc(Cl)cc3Cl)C1=C[C@H](C(C)(C)C)O[C@@H]2C,10,
Cn1cccc1CC(=O)NN=C/C=C\c1ccco1,67*,TbREL1 conf=2
SMILES,TbREL1 inh,others
COC(=O)C1=C(C)N(C)C(=NCc2ccccc2C(F)(F)F)NC1c1ccc(F)cc1 (stereo unspecified),11,
CC(=O)OCCC(CC(C)C)NC(=O)[C@H](CC(C)C)NC(=O)OCc1ccccc1 (stereo partly specified),-2,
O=C(NN1C(=O)CSC1=S)C(=O)NN1C(=O)CSC1=S,38*,TbREL1 conf=19*
COC(=O)[C@]12C[C@H](CC(=O)NCc3ccc(C)o3)C(=O)N(Cc3cccc4ccccc34)C1=C[C@H](COCc1ccccc1)O[C@@H]2C,-7,
Cc1ccc(Cn2cc(/C=C/C(=O)O)c(-c3ccccc3)n2)cc1,0,
COC(=O)C1=C(C)N(Cc2ccccc2C(F)(F)F)C(=NCc2ccc3c(c2)OCO3)NC1c1cccc(Cl)c1 (stereo unspecified),14*,TbREL1 conf=14*
CCCCNC(=O)N1CCCC1C(=O)Nc1cccc(OC)c1 (stereo unspecified),-2,
CC1=CC(=O)C(C(C)C)=C/C1=N\OS(=O)(=O)c1ccccc1,-1,
Cc1ccc(S(=O)(=O)c2cc(Nc3ccccc3)ccc2O)cc1,3,
CN1CCN(CCOc2ccc(Cl)c(Cl)c2)CC1,7,
CN1CCN(C(=O)/C=C/c2cn(-c3ccccc3)nc2-c2ccc3c(c2)OCCO3)CC1,-4,
CCN(CC)C(=O)O[C@H]1CC[C@@]23CCCN2C(=O)CCC[C@H]3C1,7,
CC(C)(C)OC(=O)N1CCC(N[C@@H](Cc2c[nH]c3ccccc23)C(=O)NCC(c2ccccc2)c2ccccc2)(C(=O)NC2CCCCC2)CC1,0,

# Source: PubChem (The Scripps Research Institute Molecular Screening Center)
